This is part of a sample that, as a whole, favours compounds with a hit. Of some 83,000 tested, about 20% had one in any assay.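 In brief: 96-well plates, 48 h treatment, single concentration, percent growth endpoint.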 The source made the active and inactive calls. The calls were made as follows: active = growth percent below 10; inactive = the rest.
These compounds were tested on OVCAR-4 ovarian (assay: NCI-60 one-dose screen, 48 h (100 = growth as untreated, 0 = no growth, -100 = all killed)). Details: 10 µM unless noted.

Compound | growth
COc1ccc2[nH]cc(-c3csc4nc(-c5ccccc5)cn34)c2c1 | 56.5% (inactive)
COc1cc(Cn2cc3c(c2)-c2onc(CN4CCCC4)c2CC3)cc(OC)c1OC | 72.7% (inactive)
COC(=O)/C=C/c1c(C2(C)NC(=O)c3ccccc3N2)c(=O)oc2ccc(Cl)cc12 (stereo not drawn) | 98.7% (inactive)
Cc1ccc2c(c1)Oc1nc(N)c(C#N)c(N)c1C2Sc1ccc(F)cc1 (stereo not drawn) | -99.3% (active)
COc1ccc(Cn2cc3c(c2-c2cc(OC)c(OC)c(OC)c2)CCc2c(CN4CCOCC4)noc2-3)cc1 | 52.8% (inactive)
CCNC(=O)N1CCc2cc(OC)c(OCCc3ccc(OC)cc3)cc2C1c1ccc([N+](=O)[O-])cc1C (stereo not drawn) | 54% (inactive)
COc1ccc([C@@H]2[C@@H](O)C(=O)N2c2cc(OC)c(OC)c(OC)c2)cc1F | 63.2% (inactive)
Cc1ccc(-c2nnc(SCc3ccc(O)c4ncccc34)n2-c2ccccc2)cc1 | 13.8% (inactive)
COc1cc2oc(-c3cccc(C(=O)N[C@@H](CC(C)C)C(=O)OC(C)(C)C)c3)cc(=O)c2c(OC)c1OC | 69.6% (inactive)
CC1=NC2=NC(=O)/C(=C3/N=C(C)C=C(c4ccccc4)N3N)NN2C(c2ccccc2)=C1 | 96.7% (inactive)
CN(C)CCN(C)c1ccc2ncc(C#Cc3cncc(C(=O)Nc4ccc(CN5CCN(C)CC5)c(C(F)(F)F)c4)c3)n2n1 | -0.365% (active)
NC(N)=Nc1ccc(Oc2cccc(Nc3ccc(Br)c(C(F)(F)F)c3)c2)cn1 | -75.2% (active)
COc1cc(Cn2cc3c(c2)-c2onc(CN4CCOCC4)c2CC3)cc(OC)c1OC | 74% (inactive)
Nc1ncc(-c2ccc(NS(=O)(=O)c3ccc(Cl)c(Cl)c3)cc2)[nH]1 | 93.9% (inactive)
Cc1nn(-c2ccccc2)c2ncnc(N/N=C/c3ccccc3O)c12 | 28.6% (inactive)
COc1cc(-c2nnc(SCc3ccc(O)c4ncccc34)n2-c2ccccc2)cc(OC)c1OC | 6.79% (active)
Oc1ccc(CSc2nnc(-c3ccc(Cl)cc3)n2-c2ccccc2)c2cccnc12 | 38% (inactive)
CCc1ccc(SC2c3ccc(N(CC)CC)cc3Oc3nc(N)c(C#N)c(N)c32)cc1 (stereo not drawn) | 7.28% (active)
NS(=O)(=O)c1ccc(Nc2cc(-c3ccccc3)nc(SCC(=O)c3ccccc3)n2)cc1 | 102% (inactive)
c1ccc(C(c2nc3ncncc3[nH]2)N2CSc3nc4ccccc4n3C2)cc1 (stereo not drawn) | 99.7% (inactive)
COCCNc1ccc2ncc(C#Cc3cncc(C(=O)Nc4ccc(CN5CCN(C)CC5)c(C(F)(F)F)c4)c3)n2n1 | -10.6% (active)
O=c1c2ccccc2nc(COc2ccccc2)n1NS(=O)(=O)c1ccc(Cl)cc1 | 95.2% (inactive)
O=C1CC(=O)N2CSCN(C(c3ccccc3)c3nc4ncncc4[nH]3)C2=N1 (stereo not drawn) | 107% (inactive)
C[C@H](CCC(=O)NCc1ccc(C(=O)Nc2ccccc2N)cc1)[C@H]1CC[C@H]2[C@@H]3[C@@H](O)C[C@@H]4C[C@H](O)CC[C@]4(C)[C@H]3CC[C@]12C | 65.3% (inactive)
CCNC(=O)N1CCc2cc(OC)c(OCCc3ccc(OC)nc3)cc2C1c1ccc(OC)cc1C (stereo not drawn) | 67.1% (inactive)
C=CCn1c(-c2nc3ccc(C(=C(C#N)C#N)c4ccccc4)cc3[nH]2)cc2cc(Br)ccc21 | 54.5% (inactive)

Each compound was assayed on SK-OV-3 ovarian in the same assay as above. Details: 10 µM unless noted.

Compound | growth
COc1ccc2[nH]cc(-c3csc4nc(-c5ccccc5)cn34)c2c1 | 16.1% (inactive)
COc1cc(Cn2cc3c(c2)-c2onc(CN4CCCC4)c2CC3)cc(OC)c1OC | 108% (inactive)
COC(=O)/C=C/c1c(C2(C)NC(=O)c3ccccc3N2)c(=O)oc2ccc(Cl)cc12 (stereo not drawn) | 106% (inactive)
Cc1ccc2c(c1)Oc1nc(N)c(C#N)c(N)c1C2Sc1ccc(F)cc1 (stereo not drawn) | -94.5% (active)
COc1ccc(Cn2cc3c(c2-c2cc(OC)c(OC)c(OC)c2)CCc2c(CN4CCCC4)noc2-3)cc1 | 41% (inactive)
COc1ccc(Cn2cc3c(c2-c2cc(OC)c(OC)c(OC)c2)CCc2c(CN4CCOCC4)noc2-3)cc1 | 54.2% (inactive)
CCNC(=O)N1CCc2cc(OC)c(OCCc3ccc(OC)cc3)cc2C1c1ccc([N+](=O)[O-])cc1C (stereo not drawn) | 51.4% (inactive)
COc1ccc([C@@H]2[C@@H](O)C(=O)N2c2cc(OC)c(OC)c(OC)c2)cc1F | 28.3% (inactive)
Cc1ccc(-c2nnc(SCc3ccc(O)c4ncccc34)n2-c2ccccc2)cc1 | 5.69% (active)
COc1cc2oc(-c3cccc(C(=O)N[C@@H](CC(C)C)C(=O)OC(C)(C)C)c3)cc(=O)c2c(OC)c1OC | 111% (inactive)
Cc1ccc(S(=O)(=O)N(CC[C@@H]2C[C@H]2c2cc3ccccc3o2)S(=O)(=O)c2ccc(C)cc2)cc1 | 101% (inactive)
Brc1ccccc1/C=N/Nc1nc(N/N=C/c2ccccc2Br)nc(N2CCOCC2)n1 | 114% (inactive)
CC1=NC2=NC(=O)/C(=C3/N=C(C)C=C(c4ccccc4)N3N)NN2C(c2ccccc2)=C1 | 98.8% (inactive)
CN(C)CCN(C)c1ccc2ncc(C#Cc3cncc(C(=O)Nc4ccc(CN5CCN(C)CC5)c(C(F)(F)F)c4)c3)n2n1 | 118% (inactive)
NC(N)=Nc1ccc(Oc2cccc(Nc3ccc(Br)c(C(F)(F)F)c3)c2)cn1 | 32.2% (inactive)
COc1cc(Cn2cc3c(c2)-c2onc(CN4CCOCC4)c2CC3)cc(OC)c1OC | 106% (inactive)
Cc1cc(-c2ccc(Cl)cc2)n(Cc2nnc(SCC(=O)Nc3ccc(S(N)(=O)=O)cc3)n2-c2ccc([N+](=O)[O-])cc2)n1 | 112% (inactive)
COc1ccc(C(=O)CSc2nc3c(c(Nc4ccc(S(N)(=O)=O)cc4)n2)CCCC3)cc1 | 120% (inactive)
CCn1c(SCC(=O)Nc2cccc(C(=O)/C=C/c3cc(OC)c(OC)c(OC)c3)c2)nc2ccccc2c1=O | 102% (inactive)

Compound | growth
Nc1ncc(-c2ccc(NS(=O)(=O)c3ccc(Cl)c(Cl)c3)cc2)[nH]1 | 94.5% (inactive)
Cc1nn(-c2ccccc2)c2ncnc(N/N=C/c3ccccc3O)c12 | 10.4% (inactive)
COc1cc(-c2nnc(SCc3ccc(O)c4ncccc34)n2-c2ccccc2)cc(OC)c1OC | 1.71% (active)
Oc1ccc(CSc2nnc(-c3ccc(Cl)cc3)n2-c2ccccc2)c2cccnc12 | 32.6% (inactive)
CCc1ccc(SC2c3ccc(N(CC)CC)cc3Oc3nc(N)c(C#N)c(N)c32)cc1 (stereo not drawn) | 17.8% (inactive)
CS(=O)(=O)Nc1cc(-c2ccc3ncc(C#N)c(NCc4ccccc4O)c3c2)cnc1Cl | -5.88% (active)
NS(=O)(=O)c1ccc(Nc2cc(-c3ccccc3)nc(SCC(=O)c3ccccc3)n2)cc1 | 110% (inactive)
c1ccc(C(c2nc3ncncc3[nH]2)N2CSc3nc4ccccc4n3C2)cc1 (stereo not drawn) | 102% (inactive)
COCCNc1ccc2ncc(C#Cc3cncc(C(=O)Nc4ccc(CN5CCN(C)CC5)c(C(F)(F)F)c4)c3)n2n1 | -63% (active)
NC(N)=Nc1ccc(Oc2cccc(Nc3ccc(Cl)c(C(F)(F)F)c3)c2)cn1 | 36.8% (inactive)
O=C1CC(=O)N2CSCN(C(c3ccccc3)c3nc4ncncc4[nH]3)C2=N1 (stereo not drawn) | 113% (inactive)
COc1cc(/C=N/NC(=O)c2cn(C3CC3)c3c(OC)c(N4CC5CCCNC5C4)c(F)cc3c2=O)ccc1O (stereo not drawn) | 119% (inactive)
C[C@H](CCC(=O)NCc1ccc(C(=O)Nc2ccccc2N)cc1)[C@H]1CC[C@H]2[C@@H]3[C@@H](O)C[C@@H]4C[C@H](O)CC[C@]4(C)[C@H]3CC[C@]12C | 73.7% (inactive)
N#Cc1cn(Cc2ccc(Cl)cc2Cl)c(C(=O)c2ccc(Br)cc2)c1N | 90.4% (inactive)
CCNC(=O)N1CCc2cc(OC)c(OCCc3ccc(OC)nc3)cc2C1c1ccc(OC)cc1C (stereo not drawn) | 54.6% (inactive)
C=CCn1c(-c2nc3ccc(C(=C(C#N)C#N)c4ccccc4)cc3[nH]2)cc2cc(Br)ccc21 | 63.9% (inactive)
Cc1ccc(S(=O)(=O)NCCNc2nc(Nc3ccc(N4CCN(C)CC4)cc3)nc3ccsc23)cc1 | 129% (inactive)
COc1cc2nc(Cl)nc(Nc3cccc(C4=Nc5c(N)nc(N)nc5NC(c5ccc(Cl)cc5)C4)c3)c2cc1OC (stereo not drawn) | 124% (inactive)
